Where “and” joins values, the source holds several entries; their conditions need not be identical. Identical values can stand only once. Unmarked numbers belong to inactive results. Inconclusive results are not listed. Calls of active or inactive are those of the source.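 Rule for the calls, unless noted: active = compounds whose dose series gives a full or clear partial fitted curve of increased nuclear translocation; inconclusive = weak partial curve or effect only at the top dose; inactive = no dose-dependent translocation response.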
System: not listed separately
Experiment: Stat Signaling Pathway (AID 446; active = well fitted curve in either direction with a large enough effect, not every such curve was filed as active;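 note: ME-180 cervical cancer cells given 40 pM IL-6 alongside compound; SIE-controlled beta-lactamase reporter measured as 460/530 nm FRET emission ratio; % is set by controls: 0 for no effect and ±100 for the full control effect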)
Details: ME-180 SIE beta-lactamase reporter, IL-6 stimulated, 5 h; at 17.2 µM (top of the series)
In short: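 ME-180 cells carrying a SIE-driven beta-lactamase reporter are stimulated with 40 pM IL-6 for 5 h at 37C in the presence of compound. The 460/530 nm FRET substrate ratio is read after 2.5 h at RT. Data are normalised to 300 pM IL-6 and to 125 nM JAK inhibitor controls.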
For `Nc1nc2c(c(=O)[nH]1)N(C=O)[C@H](CNc1ccc(C(=O)N[C@@H](CCC(=O)O)C(=O)O)cc1)CN2`, the activity, negative = inhibition was 7.59%. With `CCN1CCN(C(=O)N[C@H](C(=O)N[C@@H]2C(=O)N3C(C(=O)O)=C(CSc4nnnn4C)CS[C@@H]23)c2ccc(O)cc2)C(=O)C1=O` the activity, negative = inhibition was 8%. Molecule `COc1ccc([C@@H]2CNC(=O)C2)cc1OC1CCCC1` has an activity, negative = inhibition of -9.88%. Work on `CN(C)CC[C@H](c1ccc(Cl)cc1)c1ccccn1` yielded an activity, negative = inhibition of 1.79%. Work on `COc1ccc2c(c1OC)C(=O)OC2[C@H]1c2c(cc3c(c2OC)OCO3)CCN1C` (stereo partly specified) yielded an activity, negative = inhibition of 4.57%. With `CN1[C@H]2CC(OC(=O)[C@@H](CO)c3ccccc3)C[C@H]1[C@H]1O[C@H]12` (stereo partly specified) the activity, negative = inhibition was -3.14%. With `c1coc(CNc2ncnc3nc[nH]c23)c1` the activity, negative = inhibition was -16.6%.

Same assay, conditions: ME-180 (cervical carcinoma) SIE beta-lactamase reporter, IL-6 stimulated, 5 h; at 38 µM (top of the series)
In the case of `COc1ccc([C@@H]2CNC(=O)C2)cc1OC1CCCC1`, the activity, negative = inhibition is reported as -0.129%. `CN(C)CC[C@H](c1ccc(Cl)cc1)c1ccccn1` showed an activity, negative = inhibition of 2.96%. For `CC(C)[C@H](CO)Nc1nc(Nc2cccc(Cl)c2)c2ncn(C(C)C)c2n1`, the activity, negative = inhibition was -81.5% (active). For `COc1ccc2c(c1OC)C(=O)OC2[C@H]1c2c(cc3c(c2OC)OCO3)CCN1C` (stereo partly specified), the activity, negative = inhibition was 2.78%.

Biological target: Glucocorticoid receptor (Homo sapiens) (UniProt P04150)
Sequence (P04150 whole entry, looked up): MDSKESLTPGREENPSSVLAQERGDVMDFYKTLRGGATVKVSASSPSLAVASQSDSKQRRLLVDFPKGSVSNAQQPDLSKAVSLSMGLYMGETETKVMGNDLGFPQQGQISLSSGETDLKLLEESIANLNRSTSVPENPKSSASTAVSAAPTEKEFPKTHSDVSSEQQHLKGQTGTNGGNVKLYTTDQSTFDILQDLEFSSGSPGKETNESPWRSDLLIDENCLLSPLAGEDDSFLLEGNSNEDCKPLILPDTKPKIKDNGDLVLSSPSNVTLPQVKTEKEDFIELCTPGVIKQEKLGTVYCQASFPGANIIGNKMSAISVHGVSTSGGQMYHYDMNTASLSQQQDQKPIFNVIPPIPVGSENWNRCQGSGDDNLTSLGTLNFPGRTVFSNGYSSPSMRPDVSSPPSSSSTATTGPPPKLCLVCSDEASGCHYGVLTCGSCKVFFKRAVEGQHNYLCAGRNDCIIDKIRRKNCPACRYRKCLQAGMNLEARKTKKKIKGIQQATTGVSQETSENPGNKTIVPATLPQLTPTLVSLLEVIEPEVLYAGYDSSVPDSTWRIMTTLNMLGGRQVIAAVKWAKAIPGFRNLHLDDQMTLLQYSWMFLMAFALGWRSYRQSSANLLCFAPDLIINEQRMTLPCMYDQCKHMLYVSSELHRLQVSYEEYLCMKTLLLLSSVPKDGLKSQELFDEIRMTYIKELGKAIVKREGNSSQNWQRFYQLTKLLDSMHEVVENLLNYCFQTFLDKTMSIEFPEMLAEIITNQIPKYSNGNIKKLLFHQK
Experiment: GR-GFP Redistribution (AID 450); note: potency is the fitted concentration of half-maximal effect
Details: U2OS GR-GFP nuclear translocation, laser cytometry, 2 h
`O=C(O)C=Cc1ccc(Cn2ccnc2)cc1` gave a Potency of over 46 µM. `O=c1c(O)c(-c2ccc(O)c(O)c2)oc2cc(O)ccc12` gave a Potency of over 46 µM. `Nc1nc2c(c(=O)[nH]1)N(C=O)[C@H](CNc1ccc(C(=O)N[C@@H](CCC(=O)O)C(=O)O)cc1)CN2` showed a Potency of over 20.6 µM. `COc1cc2c(cc1OC)[C@@H]1C(=O)c3ccc4c(c3O[C@@H]1CO2)C=CC(C)(C)O4` showed a Potency of over 46 µM. Work on `COc1cc2ncnc(Nc3cccc(Br)c3)c2cc1OC` yielded a Potency of over 46 µM. For `COc1ccc([C@@H]2CNC(=O)C2)cc1OC1CCCC1`, the Potency was > 46 µM and > 20.6 µM. For `CN(C)CC[C@H](c1ccc(Cl)cc1)c1ccccn1`, the Potency was > 46 µM and > 20.6 µM. Molecule `CCOC(=O)C1=C(C)NC(=S)NC1c1cccc(O)c1` (stereo unspecified) has a Potency of over 46 µM. `CC(C)[C@H](CO)Nc1nc(Nc2cccc(Cl)c2)c2ncn(C(C)C)c2n1` showed a Potency of over 46 µM. With `COc1ccc2c(c1OC)C(=O)OC2[C@H]1c2c(cc3c(c2OC)OCO3)CCN1C` (stereo partly specified) the Potency was > 46 µM and > 20.6 µM. Molecule `CN(N=O)C(=O)N[C@H]1C(O)OC(CO)[C@@H](O)[C@H]1O` (stereo partly specified) has a Potency of over 46 µM. For `c1coc(CNc2ncnc3nc[nH]c23)c1`, the Potency was > 20.6 µM and > 46 µM. In the case of `CC(Oc1ccc(O)cc1)(P(=O)(O)O)P(=O)(O)O`, the Potency is reported as over 46 µM. Molecule `COc1cc2c(cc1O)CCC1C2CC[C@@]2(C)C1CC[C@@H]2O` (stereo partly specified) has a Potency of over 46 µM.

Biological target: Glucocorticoid receptor (Homo sapiens) (UniProt P04150)
Experiment: GR-EFC Redistribution (AID 451; calls by dose curve; note: potency is the fitted concentration of half-maximal effect)
Details: CHO-K1 GR-EFC translocation, beta-gal luminescence, 2 h
In short: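 Translocation of GR-ED fusion to nuclear EA restores b-gal, read by luminescence after 1 h room-temperature detection. Engineered CHO-K1 biosensor cells, 1,000/well, exposed 2 h at 37 C to titrations up to 46 uM final.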
Work on `O=C(O)C=Cc1ccc(Cn2ccnc2)cc1` yielded a Potency of over 46 µM. With `O=c1c(O)c(-c2ccc(O)c(O)c2)oc2cc(O)ccc12` the Potency was over 46 µM. In the case of `Nc1nc2c(c(=O)[nH]1)N(C=O)[C@H](CNc1ccc(C(=O)N[C@@H](CCC(=O)O)C(=O)O)cc1)CN2`, the Potency is reported as over 20.6 µM. With `COc1cc2c(cc1OC)[C@@H]1C(=O)c3ccc4c(c3O[C@@H]1CO2)C=CC(C)(C)O4` the Potency was over 46 µM. In the case of `COc1cc2ncnc(Nc3cccc(Br)c3)c2cc1OC`, the Potency is reported as over 46 µM. With `COc1ccc([C@@H]2CNC(=O)C2)cc1OC1CCCC1` the Potency was > 46 µM and > 20.6 µM. With `CN(C)CC[C@H](c1ccc(Cl)cc1)c1ccccn1` the Potency was > 46 µM and > 20.6 µM. Work on `CCOC(=O)C1=C(C)NC(=S)NC1c1cccc(O)c1` (stereo unspecified) yielded a Potency of over 46 µM. Molecule `CC(C)[C@H](CO)Nc1nc(Nc2cccc(Cl)c2)c2ncn(C(C)C)c2n1` has a Potency of over 46 µM. With `COc1ccc2c(c1OC)C(=O)OC2[C@H]1c2c(cc3c(c2OC)OCO3)CCN1C` (stereo partly specified) the Potency was > 46 µM and > 20.6 µM. In the case of `CN(N=O)C(=O)N[C@H]1C(O)OC(CO)[C@@H](O)[C@H]1O` (stereo partly specified), the Potency is reported as over 46 µM. With `c1coc(CNc2ncnc3nc[nH]c23)c1` the Potency was > 20.6 µM and > 46 µM. For `CC(Oc1ccc(O)cc1)(P(=O)(O)O)P(=O)(O)O`, the Potency was over 46 µM. `COc1cc2c(cc1O)CCC1C2CC[C@@]2(C)C1CC[C@@H]2O` (stereo partly specified) showed a Potency of over 46 µM.

Biological target: 3',5'-cyclic-AMP phosphodiesterase 4B (Homo sapiens) (UniProt Q07343)
Sequence (Q07343 whole entry, looked up): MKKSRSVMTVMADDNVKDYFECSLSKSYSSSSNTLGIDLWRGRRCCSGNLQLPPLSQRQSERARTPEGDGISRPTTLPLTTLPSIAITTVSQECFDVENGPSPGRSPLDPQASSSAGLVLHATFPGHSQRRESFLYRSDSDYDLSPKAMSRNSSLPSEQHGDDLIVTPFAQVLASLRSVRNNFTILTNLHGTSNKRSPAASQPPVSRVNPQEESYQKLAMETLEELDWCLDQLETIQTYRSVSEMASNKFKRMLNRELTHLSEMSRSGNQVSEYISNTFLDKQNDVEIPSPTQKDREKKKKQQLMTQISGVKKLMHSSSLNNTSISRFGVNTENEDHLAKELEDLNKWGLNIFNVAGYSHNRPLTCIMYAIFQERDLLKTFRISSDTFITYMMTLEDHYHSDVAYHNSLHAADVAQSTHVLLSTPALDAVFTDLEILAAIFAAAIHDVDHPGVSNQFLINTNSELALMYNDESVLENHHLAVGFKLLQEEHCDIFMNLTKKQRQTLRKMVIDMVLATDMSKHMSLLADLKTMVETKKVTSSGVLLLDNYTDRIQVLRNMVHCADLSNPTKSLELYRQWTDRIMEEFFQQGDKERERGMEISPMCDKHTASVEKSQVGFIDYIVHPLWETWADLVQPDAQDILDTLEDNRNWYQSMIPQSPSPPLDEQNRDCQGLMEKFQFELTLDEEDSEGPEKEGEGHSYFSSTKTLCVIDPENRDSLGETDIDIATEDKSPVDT
Experiment: qHTS Assay for Inhibitors of PDE-IV (AID 607; active = well fitted activation curve with a large enough effect in the main read-out, with a control signal flat, not every such curve was filed as active; note: % of control where 0% means no effect)
Details: HEK293 ACTOne CNG channel cells, membrane potential fluorescence; series mostly up to 22.9 µM
In short: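 HEK293 ACTOne cells with CNG channel (1000/well), endogenous PDE4; membrane potential dye, compounds up to 22.9 uM final. Fluorescence Ex 535/Em 590; RO 20-1724 (100 uM final) as reference.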
For `O=C(O)C=Cc1ccc(Cn2ccnc2)cc1`, the outcome was “inactive”. For `O=c1c(O)c(-c2ccc(O)c(O)c2)oc2cc(O)ccc12`, the outcome was “inactive”. For `Nc1nc2c(c(=O)[nH]1)N(C=O)[C@H](CNc1ccc(C(=O)N[C@@H](CCC(=O)O)C(=O)O)cc1)CN2`, the outcome was “inactive”. In the case of `CCN1CCN(C(=O)N[C@H](C(=O)N[C@@H]2C(=O)N3C(C(=O)O)=C(CSc4nnnn4C)CS[C@@H]23)c2ccc(O)cc2)C(=O)C1=O`, the outcome is reported as “inactive”. For `CN(C)CC[C@H](c1ccc(Cl)cc1)c1ccccn1`, the outcome was “inactive”. In the case of `CC(C)[C@H](CO)Nc1nc(Nc2cccc(Cl)c2)c2ncn(C(C)C)c2n1`, the outcome is reported as “inactive”. In the case of `COc1ccc2c(c1OC)C(=O)OC2[C@H]1c2c(cc3c(c2OC)OCO3)CCN1C` (stereo partly specified), the outcome is reported as “inactive”. In the case of `CN1[C@H]2CC(OC(=O)[C@@H](CO)c3ccccc3)C[C@H]1[C@H]1O[C@H]12` (stereo partly specified), the outcome is reported as “inactive”. For `CN(N=O)C(=O)N[C@H]1C(O)OC(CO)[C@@H](O)[C@H]1O` (stereo partly specified), the outcome was “inactive”. For `c1coc(CNc2ncnc3nc[nH]c23)c1`, the outcome was “inactive”. With `CC(Oc1ccc(O)cc1)(P(=O)(O)O)P(=O)(O)O` the outcome was “inactive”. With `COc1cc2c(cc1O)CCC1C2CC[C@@]2(C)C1CC[C@@H]2O` (stereo partly specified) the outcome was “inactive”.

Reference: PubChem BioAssay (NCATS)
